“And” between values parts separate entries of the source, which are not always exact repeats. Identical values can stand only once. Results filed as inconclusive are left out. The source made the active and inactive calls.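 Rule for the calls, unless noted: active = normalized viability below 100% at a tested concentration; inactive = the rest.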

The results in this text go back to PubChem BioAssay.

Assay [1] can be described thus: ovarian cancer cell viability with rucaparib, profiling panel, oncology-focused library, rucaparib conditional (AID 1508598). The settings on record: patient-derived ovarian cancer cells, CellTiter-Glo viability, 144 h, stronger effect = lower value.
A short description of assay [2]: LFS_MB_P medulloblastoma growth inhibition, cell-based, chromothripsis tumors, cisplatin or BGB combos (AID 1671449; in the data active = inhibition above about 80%;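 note: cells exposed for 96 hours; 0% = vehicle DMSO and 100% = killing by high DMSO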). As to conditions: LFS_MB_P medulloblastoma cells.
A short description of assay [3]: HDN33 neuroblastoma growth inhibition, cell-based, chromothripsis tumors, cisplatin or BGB combos (AID 1671450; in the data active = inhibition above about 80%;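 note: cells exposed to compound for four days; 0% = vehicle DMSO and 100% = cell killing by high DMSO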). As to conditions: HDN33 neuroblastoma cells, stronger effect = higher value.
A short description of assay [4]: ICB984 medulloblastoma cell growth inhibition, synergistic combos for chromothripsis tumors, cisplatin or BGB combos (AID 1671451; call rule not given here;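 note: cells exposed for 96 hours before readout; 0% = vehicle DMSO and 100% = killing by high DMSO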). The settings on record: ICB984 medulloblastoma cells, drug combinations, stronger effect = higher value.
Assay [5] in a line: HTB85 osteosarcoma cell growth inhibition, synergistic combos for chromothripsis tumors, BGB or cisplatin IC20 combos (AID 1671453; in the data active = inhibition above about 80%;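 note: cells exposed for 96 hours before readout; 0% = vehicle DMSO and 100% = high DMSO killing control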). The settings on record: HTB85 osteosarcoma cells, drug combinations, stronger effect = higher value.
The nature of assay [6]: MDA-MB-436 breast carcinoma cell growth inhibition, synergistic combos for chromothripsis tumors, BGB or cisplatin combos (AID 1671458; call rule not given here;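 note: cells exposed for 96 hours; 0% = vehicle DMSO and 100% = killing by high DMSO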). As to conditions: MDA-MB-436 breast carcinoma growth inhibition, drug combinations, stronger effect = higher value.
Assay [7] is described as follows: growth inhibition of BT084 medulloblastoma cells, cell-based, ICGC_MB145, cisplatin and BGB IC40 combos (AID 1671461; in the data active = inhibition above about 80%;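 note: cells exposed to drugs for 96 hours; 0% = vehicle DMSO and 100% = high DMSO full killing control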). As to conditions: drug combinations, stronger effect = higher value.
Assay [8] is described as follows: growth inhibition of RCMB18 medulloblastoma cells, cell-based, cisplatin and BGB IC40 combos (AID 1671462; in the data active = inhibition above about 80%;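 note: cells exposed to compound for four days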). As to conditions: stronger effect = higher value.
A short description of assay [9]: growth inhibition of CRL1545 osteosarcoma cells, cell-based, cisplatin and BGB IC20 combos (AID 1671464; in the data active = inhibition above about 80%;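 note: cells exposed to compound for 96 hours before readout; 0% = vehicle DMSO and 100% = high DMSO killing control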). The settings on record: stronger effect = higher value.
Assay [10] can be described thus: growth inhibition of DIPG glioma cells, dose response, cell-based, JHH-DIPG-1, MIPE4.0, CellTiter-Glo, qHTS (AID 1347062; cut-off not given, nearly all actives have AC50 up to about 27 µM;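 for AC50: cells exposed to compound for two days before readout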). As to conditions: JHH-DIPG-1 viability, CellTiter-Glo ATP luminescence. A general note: Cellular ATP, detected with luciferase, serves as a proxy for viable cell number.
Assay [11] in a line: growth inhibition of DIPG glioma cells, dose response, cell-based, SU-DIPG-IV, MIPE4.0, CellTiter-Glo, qHTS (AID 1347063; cut-off not given, nearly all actives have AC50 up to about 30 µM;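 note: compound exposure lasted 48 hours before the viability readout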). As to conditions: SU-DIPG-IV viability, CellTiter-Glo ATP luminescence.
Assay [12] can be described thus: growth inhibition of DIPG glioma cells, dose response, cell-based, SU-DIPG-XIII, MIPE5.0, CellTiter-Glo, qHTS (AID 1347064; cut-off not given, nearly all actives have AC50 up to about 23 µM;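 note: cells exposed to compound for 48 hours before the viability read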). As to conditions: SU-DIPG-XIII viability, CellTiter-Glo ATP luminescence.
The nature of assay [13]: viability loss in pontine glioma line – cell-based, SU-DIPG-XXV, MIPE5.0, CellTiter-Glo, qHTS, dose response (AID 1347065; cut-off not given, nearly all actives have AC50 up to about 26 µM;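 note: cells exposed to compound for 48 hours before ATP readout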). The settings on record: CellTiter-Glo ATP luminescence.
Assay [14] is described as follows: SU-DIPG-VI glioma cell viability, MIPE4.0 library, CellTiter-Glo luminescence, qHTS (AID 1347066; cut-off not given, nearly all actives have AC50 up to about 30 µM;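 note: cells exposed to compound for 48 hours before readout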). The settings on record: CellTiter-Glo ATP luminescence.
The nature of assay [15]: JHH-DIPG-1 glioma cell viability, MIPE5.0 library, CellTiter-Glo luminescence, qHTS (AID 1347067; cut-off not given, nearly all actives have AC50 up to about 26 µM;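 note: cells exposed to compound for 48 hours before readout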). The settings on record: JHH-DIPG-1 glioma viability, CellTiter-Glo ATP luminescence.
The nature of assay [16]: SU-DIPG-XXV glioma cell viability, MIPE5.0 library, qHTS (AID 1347068; cut-off not given, nearly all actives have IC50 up to about 30 µM;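 note: cells exposed to compound for 48 hours before viability readout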).
Where [17] appears, read: measured here: with BGB IC20 combination, at 0.5 µM.
[18] abbreviates: measured here: with cisplatin IC20 combination, at 0.5 µM.

Turning to `CN(C)Cc1ccc(-c2nc3cccc4c3n2CCNC4=O)cc1`, the viability – broadly, a read-out of living cells in per cent, often relative to untreated cells – in assay [1] (at 0.0781 µM, OCI-P5x cells, with rucaparib 20 µM, 100% = cells with rucaparib alone) was 89.9% (active); in assay [1] (at 0.0781 µM, OCI-P5x cells, without rucaparib) it was 107% (inactive); in assay [1] (at 0.313 µM, OCI-C5x cells, with rucaparib 10 µM, 100% = cells with rucaparib alone) it was 117% (inactive); in assay [1] (at 0.313 µM, OCI-C5x cells, without rucaparib) it was 118% (inactive); in [1] (at 0.313 µM, OCI-P5x cells, with rucaparib 20 µM, 100% = cells with rucaparib alone) it was 88.6% (active); in assay [1] (at 0.313 µM, OCI-P5x cells, without rucaparib), 101% (inactive). Besides, the viability was 109% (inactive) in assay [1] (at 1.25 µM, OCI-C5x cells, with rucaparib 10 µM, 100% = cells with rucaparib alone); 121% (inactive) in assay [1] (at 1.25 µM, OCI-C5x cells, without rucaparib); 88.7% (active) in [1] (at 1.25 µM, OCI-P5x cells, with rucaparib 20 µM, 100% = cells with rucaparib alone); 92.1% (active) in [1] (at 1.25 µM, OCI-P5x cells, without rucaparib); 120% (inactive) in assay [1] (at 5 µM, OCI-C5x cells, with rucaparib 10 µM, 100% = cells with rucaparib alone); 114% (inactive) in assay [1] (at 5 µM, OCI-C5x cells, without rucaparib). Moreover, the viability in [1] (at 5 µM, OCI-P5x cells, with rucaparib 20 µM, 100% = cells with rucaparib alone) was 78.4% (active); in [1] (at 5 µM, OCI-P5x cells, without rucaparib) it was 83.9% (active). In addition, the inhibition (commonly the change of the read-out against control, counted positive when it falls) was -24.1% (inactive) and -21.5% (inactive) in assay [2] (at 0.5 µM, stronger effect = higher value); -9.73% and -22% in [2] (measured here: combination with BGB IC20, at 0.005 µM); 64% and -31.1% in assay [2] (measured here: combination with BGB IC40, at 0.005 µM); -13% and -56% in [2] (measured here: combination with BGB IC40, at 0.05 µM); -37.5% and -16.8% in [2] (measured here: combination with cisplatin, at 0.5 µM, stronger effect = higher value); -29.7% and -74.4% in assay [2] (measured here: combination with cisplatin, at 5 µM, stronger effect = higher value). For the same compound, the inhibition in assay [3] (BGB combo, at 5 µM) was -26.8% and -18.6%; in assay [3] (at 0.5 µM), -1.23% (inactive) and -27.1% (inactive); in assay [3] (cisplatin combo, at 5 µM) it was 6.93% and -10.3%; in [3] (setting [17]), -13.1% and -21.5%; in [3] (setting [18]), 15.7% and -26.9%; in assay [3] (single agent, at 5 µM), -4.63% and 68.3%. The inhibition in assay [4] (BGB IC20 combo, at 0.005 µM) is -1.21% and 16.5%; in assay [4] (BGB IC40 combo, at 0.005 µM) it was -19.6% and -25.1%; in [4] (BGB IC40 combo, at 0.05 µM) it was -33.7% and -42.1%; in assay [4] (at 0.5 µM), -15.4% (inactive) and -23.9% (inactive); in assay [4] (cisplatin combo, at 0.05 µM), -40.7% and -47.2%; in assay [4] (cisplatin combo, at 0.5 µM), -18.6%. Further, the inhibition was -4.49% and -37.9% in [4] (cisplatin combo, at 5 µM); -23% and -7.92% in assay [4] (measured here: 5 uM single agent, at 5 µM); 17.4% (inactive) and -2.96% (inactive) in assay [5] (at 0.5 µM); 58.8% and -16.5% in assay [5] (measured here: with BGB IC20, at 0.5 µM); 10.8% and 1.62% in assay [5] (measured here: with BGB IC20, at 5 µM); -2.97% and 1.8% in assay [5] (measured here: with cisplatin IC20, at 0.5 µM). Also, the inhibition is 2.38% and -10.9% in assay [5] (measured here: with cisplatin IC20, at 5 µM); 7.8% and -6.63% in [5] (single agent, at 5 µM); -0.12% (inactive) and 3.53% (inactive) in assay [6] (at 0.5 µM); -12.4% and -11.3% in [6] (measured here: BGB combination, at 0.5 µM); -14% and -5.01% in [6] (measured here: BGB combination, at 5 µM); 2.29% and 7.08% in assay [6] (measured here: cisplatin combination, at 0.5 µM). For the same compound, the inhibition in assay [6] (measured here: cisplatin combination, at 5 µM) is -4.32% and 2.44%; in [7] (at 0.5 µM), -6.05% (inactive) and -22.2% (inactive); in assay [7] (cisplatin combination, at 0.5 µM) it was -18.4% and -65.7%; in assay [7] (cisplatin combination, at 5 µM) it was -58.6% and -32.7%; in assay [7] (measured here: BGB IC40 combination 0.05 uM, at 0.05 µM), -19.6% and 43.4%; in assay [7] (single agent, at 5 µM), -6.92% and -7.26%. In addition, the inhibition was -9.62% (inactive) and -41.4% (inactive) in assay [8] (at 0.5 µM); -40.6% and -33.3% in assay [8] (cisplatin combo, at 5 µM); -1.87% and -3.35% in [8] (measured here: BGB IC40 combination, at 0.05 µM); -15.6% and -104% in assay [8] (measured here: combination with cisplatin, at 0.5 µM); -19.5% and -24.5% in assay [8] (single agent, at 5 µM); 4.03% (inactive) and 11.8% (inactive) in assay [9] (at 0.5 µM). The inhibition was -8.48% and 3.96% in assay [9] (setting [17]); 8.84% and 14.3% in [9] (setting [18]); 17.2% and 13.3% in assay [9] (single agent, at 0.05 µM); -17.9% and -17.8% in assay [9] (single agent, at 5 µM).
For the compound `c1cc(N[C@@H]2CCNC2)nc(-c2cnc3ccc(-c4cn[nH]c4)cn23)c1`, the AC50 (in general, the concentration at which the activity in the assay is half-maximal) in [10] is 11.8 µM (active); in assay [11], 14.8 µM (active); in assay [12] it was 14.8 µM (active); in assay [13], 16.6 µM (active); in [14] it was 18.7 µM (active); in assay [15] it was 16.6 µM (active). Besides, in assay [16], the IC50 (in general, the point on the concentration scale where inhibition reaches its midpoint) is 11.8 µM (active).
Consider `Cc1ccccc1C(C(=O)NC1CCCC1)N(C(=O)Cn1cnc2ccccc21)c1cccc(F)c1` (centres undefined), for which the outcome in assay [10] and in [11] was inactive.
